In PubChem BioAssay (NCI):
Compounds without any hit were thinned out: in the full panel of roughly 83,000, 20% have a hit.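 Cell lines were cultured in 96-well plates, exposed to a single compound concentration, and assessed for percent growth 48 hours later.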 The source made the active and inactive calls. How the source made its calls: active means growth percent below 10; inactive means the rest.

Test system: MDA-MB-468 breast
Assay: NCI-60 one-dose screen, 48 h (100 = growth as untreated, 0 = no growth, -100 = all killed)
Details: 10 µM unless noted

Row | SMILES | growth
1 | NS(=O)(=O)c1ccc(CCN2C(=O)/C(=C\c3ccc(Cl)cc3)C=C2c2ccc3ccccc3c2)cc1 | 91% (inactive)
2 | COc1cc(C)ccc1Oc1nc(Nc2ccc(N3CCOCC3)cc2)ncc1NC(=O)Nc1cc(C(F)(F)F)cc(C(F)(F)F)c1 | 72.8% (inactive)
3 | CCOC(=O)c1c(C)oc2ncnc(N3CCN(C(=S)Nc4ccccc4)CC3)c12 | 85.2% (inactive)
4 | COc1ccc(/C=C(/C(=O)N2CCN(c3ccccc3)CC2)c2cc(OC)c(OC)c(OC)c2)cc1N | 11.7% (inactive)
5 | N#Cc1c(Nc2ccccc2)nn2c(-c3ccc([N+](=O)[O-])cc3)ccnc12 | 106% (inactive)
6 | COc1ccc(C(=O)/C=C/c2c(Cl)c3c(c(OC)c2Cl)OCC(=O)N3)cc1 | 12.4% (inactive)
7 | CNC(=O)OC1C(O[C@H]2C[C@H]3[C@@H]4CC=C5C[C@@H](O)CC[C@]5(C)[C@H]4CC[C@]3(C)[C@H]2[C@H](C)C(=O)CCC(C)C)OCC(O)C1OC1OCC(O)C(O)C1OC(=O)c1ccc(OC)cc1 (stereo not given in full) | -0.149% (active)
8 | O=C(CCCCCCN1CC(=O)N2[C@@H](c3ccc(Cl)s3)c3[nH]c4ccccc4c3C[C@H]2C1=O)NO | 30.7% (inactive)
9 | CN1CCN(Cc2ccc(NC(=O)c3cncc(C#Cc4cncc5ncccc45)c3)cc2C(F)(F)F)CC1 | 43.5% (inactive)
10 | Nc1cc(N)c(S(=O)(=O)O)cc1N=Nc1cc([N+](=O)[O-])ccc1O | 102% (inactive)
11 | O=c1cc(C2NCCc3c2[nH]c2ccccc32)c2c(ccc3ccccc32)o1 (stereo not given) | 89.9% (inactive)
12 | COc1ccc(/C=C2\CCCC3=C2NC(C)=NC3c2ccc(OC)c(OC)c2)cc1OC (stereo not given) | -10.3% (active)
13 | COc1cccc(-n2cc(-c3nc(Nc4cc(C)[nH]n4)c4ccccc4n3)nn2)c1 | 48.1% (inactive)
14 | CC1(C)NCCC[C@]2(C)[C@H]3CC=C4[C@@H]5C[C@@](C)(CO)CC[C@]5(C)CC[C@@]4(C)[C@]3(C)CC[C@@H]12 | 67.6% (inactive)
15 | C#CC[C@@H]1C[C@]2(C)[C@H]3CC[C@@H]4[C@H]5[C@H](C(=C)C)CC[C@]5(C(=O)O)CC[C@@]4(C)[C@]3(C)CC[C@H]2C(C)(C)[C@H]1O | -2.92% (active)
16 | CCOC(=O)c1sc(-c2ccc(OS(=O)(=O)c3cccs3)c(C=O)c2)nc1C | -15.4% (active)
17 | N#CC(C#N)C(C#N)C#N | 99.7% (inactive)
18 | CCSc1nnc2n(Cc3ccccc3)c(=O)c3c(C)c(C(N)=O)sc3n12 | 101% (inactive)
19 | O=C(NN1C(=O)CSC1c1ccc(Cl)cc1)c1[nH]c2ccc(F)cc2c1-c1ccccc1 (stereo not given) | 69.3% (inactive)
20 | CCN1C(=S)N(CC)C2C1N=C(SC)N2/N=C/C=C/c1ccccc1[N+](=O)[O-] (stereo not given) | 99.8% (inactive)

Row | SMILES | growth
21 | C=C(CN1CC=CCC1)[C@@H]1CC[C@]2(COC(C)=O)CC[C@]3(C)[C@H](CC[C@@H]4[C@@]5(C)CC[C@H](O)C(C)(C)[C@@H]5CC[C@]43C)[C@@H]12 | 95% (inactive)
22 | O=C(Nc1cccc(C(F)(F)F)c1)c1cc(-c2ccc(F)cc2F)ccc1O | -5% (active)
23 | C#CCOc1ccc(/C=N/Nc2nc(-c3ccc(OC)cc3)cs2)cc1 | 45.3% (inactive)
24 | COc1cc(C2CC(c3cccc(Nc4ccncc4)c3)=NN2C(C)=O)cc(OC)c1OC (stereo not given) | 86.6% (inactive)
25 | C=C1C(=O)O[C@H]2[C@H]1CC/C(COC(=O)CSCCSCC(=O)OC/C1=C/CC[C@@]3(C)O[C@H]3[C@H]3OC(=O)C(=C)[C@@H]3CC1)=C\CC[C@@]1(C)O[C@@H]21 | -44.7% (active)
26 | O=C(Nc1nn2c(-c3cc(C(F)(F)F)cc(C(F)(F)F)c3)nnc2s1)C1CCCC1 | -17.2% (active)
27 | COc1ccc(/C=C/c2nc(Nc3cccc(NC(C)=O)c3)c3ccccc3n2)cc1 | 67.1% (inactive)
28 | COc1ccc(-c2nc3sccn3c2-c2ccnc(NCCCNS(=O)(=O)c3ccc4ccccc4c3)n2)cc1 | 71.1% (inactive)
29 | COc1ccc2nc(-c3ccc(OC)c(OC)c3)cc(-c3nnc(SCC(=O)Nc4ccc(/C(C)=N\O)cc4)n3-c3ccccc3)c2c1 | 56.2% (inactive)
30 | CCOC(=O)c1ccc(C(C)(C)C)cc1 | 107% (inactive)
31 | O=C(/C=C/Nc1ccc(S(=O)(=O)Nc2ncccn2)cc1)c1ccc(N=Cc2c(O)[nH]c3ccccc23)cc1 | 109% (inactive)
32 | CSC(=S)N/N=C(\C)c1ccccn1 | -19.5% (active)
33 | O=[N+]([O-])c1cccc(-c2nc3sccn3c2-c2ccnc(NCCCNS(=O)(=O)c3ccc(F)cc3)n2)c1 | -8.54% (active)
34 | CSCCC(C(=O)O)N1C(=O)/C(=C/c2ccc(O)c(O)c2)SC1=S (stereo not given) | 100% (inactive)
35 | Oc1ccc(Cc2ccc(O)c3ncccc23)c2cccnc12 | -16% (active)
36 | N#Cc1c(-c2cccc(F)c2)cc(-c2cccnc2)[nH]c1=O | 106% (inactive)
37 | COc1cc(Nc2c(C#N)cnc3cc(OCCCN4CCN(C)CC4)c(OC)cc23)c(Cl)cc1Cl | 56.2% (inactive)
38 | COc1cc2oc(-c3ccc(O)cc3)cc(=O)c2c(O)c1I | 105% (inactive)
39 | Cc1ccc2c(n1)C(=O)C(Cl)=C(Nc1cc(C(F)(F)F)cc(C(F)(F)F)c1)C2=O | 32.5% (inactive)
40 | Cc1cc(C)c(NC(=O)c2sc3nc4c(cc3c2N)CCCC4)c(C)c1 | 47.9% (inactive)
